Measured values reported in PubChem BioAssay (NCI).
The panel holds about 83,000 compounds, 20% with a hit somewhere; the sample as a whole holds those more often.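 Cell lines were cultured in 96-well plates, exposed to a single compound concentration, and assessed for percent growth 48 hours later.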 Activity calls are given as the source filed them. Rule for the calls: active = growth percent below 10; inactive = the rest.

system: MDA-MB-468 breast; experiment: NCI-60 one-dose screen, 48 h (100 = growth as untreated, 0 = no growth, -100 = all killed); conditions: 10 µM unless noted

| SMILES | growth |
| --- | --- |
| CC(=O)Nc1ccc(C=Nc2ccc3ccccc3c2)cc1 | 107% (inactive) |
| Cn1cc(-c2nn3cc(-c4ccncc4)nc3s2)c2cc(Cl)ccc21 | 64.8% (inactive) |
| COc1ccc(CCN(CC(=O)N(CC(N)=O)C2CCC[C@@H]2OCc2ccccc2)C(=O)CN(C(=O)CN(CCc2ccc(Cl)cc2)C(=O)CN(C(=O)CN(C)Cc2ccccc2F)[C@H](C)C2CCCCC2)[C@H](C)C2CCCCC2)cc1OC (stereo not given in full) | 14.7% (inactive) |
| CN(C)CCNc1cc(-c2ccccc2)nc2ccccc12 | -33.3% (active) |
| COCCn1c(-c2csc(-c3cn(C)c4ccc(OC)cc34)n2)cc2cccnc21 | 37.9% (inactive) |
| COc1cc(/C=C2/C(=O)Nc3ccc(Cl)cc32)ccc1OCc1ccc(Cl)cc1 | 87.2% (inactive) |
| COc1ccc(-c2nc3ccc(C)cc3c3c2c(=O)n(C)c(=O)n3C)cc1OC | 100% (inactive) |
| O=c1nc(-c2ccccc2)c2cc(-c3ccc(N4CCCC4)nc3)ccc2[nH]1 | 48.4% (inactive) |
| Nc1nc(N)c(-c2ccc(Cl)cc2)c(/C=C/c2ccc([N+](=O)[O-])cc2)n1 | 64.7% (inactive) |
| CC(=O)N[C@H](C(=O)N[C@@H](CCCNC(=N)N)C(=O)N[C@@H](CCCCN)C(=O)N[C@@H](CCCNC(=N)N)C(=O)N[C@]1(C)CCC/C=C\CCC[C@@](C)(C(=O)N[C@@H](CC(C)C)C(=O)N[C@@H](CC(C)C)C(=O)N[C@@H](CCC(N)=O)C(=O)N[C@@H](CCC(=O)O)C(=O)N[C@@H](CCCNC(=N)N)C(=O)N[C@@H](CCC(=O)O)C(=O)N[C@@H](CC(C)C)C(=O)N[C@H](C(=O)N[C@@H](CCC(=O)O)C(N)=O)C(C)C)NC(=O)[C@H](CCCNC(=N)N)NC(=O)[C@H](CC(C)C)NC1=O)C(C)C | 109% (inactive) |
